Measurements reported in PubChem BioAssay (EPA / NIEHS).
“And” between values parts separate entries of the source, which are not always exact repeats. Identical values can stand only once. Results filed as inconclusive are left out. A structure can be active in one record and inactive in another. The source made the active and inactive calls. How the source made its calls, unless noted: active means hit-call score of the fitted dose curve at least 0.9, where 1 is the maximum; inconclusive means response in the unintended direction; inactive means score below 0.9.

Columns and labels:
[1] = read-out: Thyroid Hormone Responsive (THRSP), THRSP (gene 7069); test: LTEA_HepaRG_THRSP: Life Technologies and Expression Analysis (LTEA) Assay for Thyroid Hormone Responsive (THRSP) using HepaRG (AID 2283536; active means hit-call score of the fitted dose curve at least 0.9, where 1 is the maximum; inactive means score below 0.9); settings: mRNA level, 48 h; actives raise or lower the signal
Outline: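 Differentiated HepaRG cells treated 48 h in serum-free induction medium with 8 half-log concentrations up to 100 uM (0.5% DMSO), duplicates. THRSP mRNA by TaqMan qRT-PCR normalised to ACTB, GAPDH, POLR2A; bidirectional fit versus DMSO.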

[2] = read-out: Cellular tumor antigen p53 (Homo sapiens) (UniProt P04637); test: LTEA_HepaRG_TP53: Life Technologies and Expression Analysis (LTEA) Assay for Tumor Protein P53 (TP53) using HepaRG (AID 2283537; active means hit-call score of the fitted dose curve at least 0.9, where 1 is the maximum; inactive means score below 0.9); settings: mRNA level, 48 h; actives raise or lower the signal
Outline: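 HepaRG, 48 h exposure, top 100 uM, half-log 8-point, 0.5% DMSO vehicle, duplicates. Read: TP53 mRNA by TaqMan qRT-PCR, normalised to ACTB/GAPDH/POLR2A; bidirectional fit vs DMSO.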

[3] = read-out: UDP glucuronosyltransferase (UGT1A1), UGT1A1 (gene 54658); test: LTEA_HepaRG_UGT1A1: Life Technologies and Expression Analysis (LTEA) Assay for UDP glucuronosyltransferase (UGT1A1) using HepaRG (AID 2283538; active means hit-call score of the fitted dose curve at least 0.9, where 1 is the maximum; inactive means score below 0.9); settings: mRNA level, 48 h; actives raise or lower the signal
Outline: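 Human liver HepaRG cultures receive test chemical for 48 h, up to 100 uM in 0.5% DMSO, with phenobarbital induction controls. UGT1A1 mRNA is measured by qRT-PCR and normalized to ACTB, GAPDH and POLR2A.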

[4] = read-out: UDP glucuronosyltransferase (UGT1A6), UGT1A6 (gene 54578); test: LTEA_HepaRG_UGT1A6: Life Technologies and Expression Analysis (LTEA) Assay for UDP glucuronosyltransferase (UGT1A6) using HepaRG (AID 2283539; active means hit-call score of the fitted dose curve at least 0.9, where 1 is the maximum; inactive means score below 0.9); settings: mRNA level, 48 h; actives raise or lower the signal
Outline: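 Expression was quantified by TaqMan qRT-PCR on Fluidigm arrays with ACTB/GAPDH/POLR2A normalization and bidirectional fitting against 0.5% DMSO. HepaRG cells (~100,000/well) were treated in duplicate for 48 h at eight half-log concentrations up to 100 uM in serum-free induction medium.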

[5] = read-out: X-box binding protein 1 (XBP1), XBP1 (gene 7494); test: LTEA_HepaRG_XBP1: Life Technologies and Expression Analysis (LTEA) Assay for X-box binding protein 1 (XBP1) using HepaRG (AID 2283540; active means hit-call score of the fitted dose curve at least 0.9, where 1 is the maximum; inactive means score below 0.9); settings: mRNA level, 48 h; actives raise or lower the signal
Outline: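 XBP1 transcript by qRT-PCR (housekeeping-normalized: ACTB, GAPDH, POLR2A) after 48 h chemical treatment of HepaRG cells, 8-point half-log series topping at 100 uM, vehicle 0.5% DMSO. Gain and loss of signal fitted relative to DMSO.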

[6] = ATG_XTT_Cytotoxicity: Cytotoxicity Assessment in the Attagene TRANS-FACTORIAL HepG2 Assay (AID 2283584);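 on AC50: cells exposed to compound for 24 h before reading; active means loss of viability signal versus DMSO baseline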
Outline: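 Viability endpoint from XTT after 24 h chemical exposure of reporter-transfected human HepG2 liver cells; signal loss fitted relative to DMSO negative control.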

[7] = TOX21_p53_BLA_p2_viability: Viability Assessment in the Tox21 HCT-116 p53 Agonism Beta-lactamase Assay, Phase 2 (AID 2283591);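 further: compound exposure lasted 16 h at 37 °C; actives lower the ATP signal meaning cytotoxicity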
Outline: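 HCT116 p53-bla cells, 4000/well, dosed after 5 h plating (217-fold dilution of DMSO stocks) and incubated 16 h at 37C. Viability taken as cellular ATP by CellTiter-Glo luminescence after 30 min RT; signal loss marks cytotoxicity.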

[8] = molecular target: Cellular tumor antigen p53 (Homo sapiens) (UniProt P04637); test: TOX21_p53_BLA_p2_ratio: Tox21 HCT-116 p53 Agonism Beta-lactamase Assay, Ratio, Phase 2 (AID 2283592)
Cellular tumor antigen p53 (Homo sapiens), sequence (P04637 whole entry, looked up): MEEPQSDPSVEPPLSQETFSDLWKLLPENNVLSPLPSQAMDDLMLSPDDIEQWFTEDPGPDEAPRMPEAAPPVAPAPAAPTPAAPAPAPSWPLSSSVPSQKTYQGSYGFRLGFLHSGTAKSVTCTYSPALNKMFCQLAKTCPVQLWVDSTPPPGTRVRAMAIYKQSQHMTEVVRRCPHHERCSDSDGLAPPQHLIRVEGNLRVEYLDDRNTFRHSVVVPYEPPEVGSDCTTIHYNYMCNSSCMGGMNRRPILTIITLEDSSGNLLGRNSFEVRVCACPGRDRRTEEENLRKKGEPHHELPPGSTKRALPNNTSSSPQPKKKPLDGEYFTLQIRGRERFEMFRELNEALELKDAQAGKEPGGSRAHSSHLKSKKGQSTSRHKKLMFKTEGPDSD
Outline: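 Gain-of-signal p53 agonism was scored from the beta-lactamase FRET ratio (460/530 nm, 405 nm excitation) in HCT116 cells treated 16 h at 37C, 5% CO2, with DMSO serving as negative control and baseline.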

[9] = TOX21_p53_BLA_p3_viability: Viability Assessment in the Tox21 HCT-116 p53 Agonism Beta-lactamase Assay, Phase 3 (AID 2283593);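 further: cells exposed to compound for 16 h before reading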
Outline: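 HCT116 cells, 4000/well, dosed 5 h after plating by pin transfer (217-fold dilution from DMSO stock) and incubated 16 h at 37C, 5% CO2. Viability read as ATP luminescence with CellTiter-Glo after 30 min at room temperature.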

[10] = molecular target: Cellular tumor antigen p53 (Homo sapiens) (UniProt P04637); test: TOX21_p53_BLA_p3_ratio: Tox21 HCT-116 p53 Agonism Beta-lactamase Assay, Ratio, Phase 3 (AID 2283596)
Outline: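 HCT116 p53-bla cells (4000/well) given compound in DMSO (217-fold dilution) after 5 h, incubated 16 h at 37C. CCF4-AM substrate 2 h at room temperature; 460/530 nm emission ratio, gain fitted against DMSO.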

[11] = TOX21_p53_BLA_p4_viability: Viability Assessment in the Tox21 HCT-116 p53 Agonism Beta-lactamase Assay, Phase 4 (AID 2283597);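 further: hits lower the luminescence signal meaning cytotoxicity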
Outline: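 Following a 16 h exposure at 37C, the treated HCT116 wells were first read for the FRET ratio. They were then lysed with CellTiter-Glo, and ATP luminescence was recorded after 30 min at room temperature.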

[12] = molecular target: Cellular tumor antigen p53 (Homo sapiens) (UniProt P04637); test: TOX21_p53_BLA_p5_ratio: Tox21 HCT-116 p53 Agonism Beta-lactamase Assay, Ratio, Phase 5 (AID 2283599)
Outline: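 HCT-116 p53-bla cells (4000/well) plated 5 h, dosed with compound (217-fold DMSO dilution) for 16 h at 37 C; CCF4-AM substrate 2 h at room temperature. Activity is the 460/530 nm emission ratio (405 nm excitation), fitted in gain-of-signal direction versus DMSO.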

[13] = TOX21_p53_BLA_p5_viability: Viability Assessment in the Tox21 HCT-116 p53 Agonism Beta-lactamase Assay, Phase 5 (AID 2283600)
Outline: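 After the 460/530 nm beta-lactamase measurement, the wells received an ATP-detection luciferase reagent; signal was read 30 min later at RT. Compound treatment lasted 16 h on cells pre-incubated 5 h post-seeding.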

[14] = molecular target: Cellular tumor antigen p53 (Homo sapiens) (UniProt P04637); test: TOX21_p53_BLA_p4_ratio: Tox21 HCT-116 p53 Agonism Beta-lactamase Assay, Ratio, Phase 4 (AID 2283601)
Outline: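 HCT-116 p53 beta-lactamase reporter cells (4000/well) preincubated 5 h, then compound (217-fold dilution of DMSO stock) for 16 h at 37C. CCF4-AM substrate added 2 h at room temperature; 460/530 nm emission ratio fitted upward versus DMSO.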

[15] = Tanguay_ZF_120hpf_MORT_legacy: (Legacy) Oregon State University Tanguay Lab 120 Hour Post-fertilization zebrafish Assay for Mortality (AID 2283633);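 on AC50: fitted as increase in binary mortality versus DMSO negative control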
Outline: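 Static waterborne exposure from 6 to 120 hpf at 28C of single dechorionated wild-type (5D) embryos per well, 0.64% DMSO final. Death recorded present/absent by brightfield at 24 and 120 hpf.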

[16] = Tanguay_ZF_120hpf_AXIS_legacy: (Legacy) Oregon State University Tanguay Lab 120 Hour Post-fertilization zebrafish Assay for Body Axis Malformation (AID 2283635);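 on AC50: potency for an increased fraction of larvae scored with body axis malformation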
Outline: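 Binary scoring of axis defects at 120 hpf under brightfield, fitted positive versus DMSO. Tropical 5D embryos, chorion removed by pronase at 4 hpf, were singly exposed in sealed, dark plates at 28C from 6 hpf; DMSO 0.64% final.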

[17] = Tanguay_ZF_120hpf_SNOU_legacy: (Legacy) Oregon State University Tanguay Lab 120 Hour Post-fertilization zebrafish Assay for Snout Malformation (AID 2283637)
Outline: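 Dechorionated tropical 5D wild-type zebrafish embryos exposed statically from 6 to 120 hpf at 28C, one per well, in 0.64% DMSO. Snout malformation scored as present/absent by brightfield at 120 hpf; dead embryos not scored.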

[18] = Tanguay_ZF_120hpf_JAW_legacy: (Legacy) Oregon State University Tanguay Lab 120 Hour Post-fertilization zebrafish Assay for Jaw Malformation (AID 2283638);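 on AC50: active means more embryos with jaw malformation than DMSO controls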
Outline: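 Binary jaw-malformation call at 120 hpf by brightfield microscopy. Embryos (Tropical 5D strain, chorion removed at 4 hpf) were dosed statically at 6 hpf, one per well, at 28C with 0.64% DMSO. Embryos that died were not scored.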

[19] = Tanguay_ZF_120hpf_OTIC_legacy: (Legacy) Oregon State University Tanguay Lab 120 Hour Post-fertilization zebrafish Assay for Otic Vesicle Malformation (AID 2283639)
Outline: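 Otic vesicle malformation is read as a yes/no morphology call at 120 hpf. Exposure is static at 28C with 0.64% (vol/vol) DMSO; embryos that die are excluded from non-mortality endpoints.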

[20] = Tanguay_ZF_120hpf_PE_legacy: (Legacy) Oregon State University Tanguay Lab 120 Hour Post-fertilization zebrafish Assay for Pericardial Edema (AID 2283640);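 on AC50: potency for increased incidence of pericardial edema versus DMSO baseline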
Outline: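 Scoring was binary, by brightfield microscopy at 120 hpf, and skipped where mortality occurred. Wild-type embryos were kept under sealed, foil-covered static exposure at 28C in 0.64% (vol/vol) DMSO.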

Measured: AC50

CC(=O)[O][Hg][c]1ccccc1
active: [1] 2.11 µM | [2] 0.193 µM | [3] 32.5 µM | [4] 18.4 µM | [5] 11.6 µM | [6] 8.24 µM | [7] 2.74 µM and 2.65 µM and 3.55 µM | [8] 4.84 µM and 12.5 µM and 8.1 µM | [9] 254 nM and 422 nM and 682 nM | [10] 1.46 µM and 1.07 µM and 1.23 µM | [11] 3.63 µM and 4.05 µM and 3.54 µM | [12] 2.9 µM and 2.82 µM and 4.64 µM | [13] 1.5 µM and 1.56 µM and 2.25 µM | [14] 7.28 µM and 2.97 µM and 7.86 µM | [15] 0.179 µM
inactive: [16] | [17] | [18] | [19] | [20]

Cc1ccccc1N
not listed: [9] | [16] | [19]
inactive: all other assays above

O=c1[nH]c(=O)[nH]c(=O)[nH]1
not listed: [7] | [9] | [13]
inactive: all other assays above

CCC(=O)C(CC(C)N(C)C)(c1ccccc1)c1ccccc1 (configuration not stated)
active: [1] 17.8 µM | [16] 31.3 µM | [17] 29.1 µM | [18] 34.4 µM | [20] 7.24 µM
not listed: [7] | [9] | [11] | [13]
inactive: all other assays above

Cn1sc(Cl)cc1=O
active: [15] 25.7 µM
not listed: [9] | [11] | [16] | [17]
inactive: all other assays above

CC(C)(OO)c1ccccc1
not listed: [11] | [13]
inactive: all other assays above

O=C(O)C(F)(F)C(F)(F)C(F)(F)C(F)(F)C(F)(F)C(F)(F)C(F)(F)C(F)(F)C(F)(F)C(F)(F)F
active: [3] 31 µM
not listed: [4] | [7] | [9] | [11] | [16]
inactive: all other assays above

O=C1C2(Cl)C3(Cl)C4(Cl)C(Cl)(Cl)C5(Cl)C3(Cl)C1(Cl)C5(Cl)C24Cl (configuration not stated)
inactive: [6] | [15] | [19]
active: [1] 9.2 µM | [2] 22.6 µM | [3] 15.8 µM | [4] 94.7 µM | [5] 92.4 µM | [6] 31.8 µM and 35.1 µM | [7] 73.9 µM and 73.7 µM | [8] 82.6 µM and 60.4 µM | [9] 80.6 µM and 78.5 µM | [10] 72.4 µM and 85.4 µM | [11] 68.4 µM and 66.4 µM | [12] 83.8 µM and 85 µM | [13] 82 µM and 83.7 µM | [14] 83.2 µM and 60.3 µM | [16] 6.6 µM | [17] 9.66 µM | [18] 8.93 µM | [20] 38.8 µM

CCOP(=S)(OCC)Oc1nc(Cl)c(Cl)cc1Cl
active: [3] 50 µM
not listed: [6] | [9] | [13]
inactive: all other assays above
